Screening results (PubChem BioAssay)
HTT aggregate = qHTS Multiplex Assay to Identify Dual Action Probes in a Cell Model of Huntington: Aggregate Formation (GFP); PC12 HttQ103-GFP aggregates, Acumen cytometry, 40 h; Potency, µM (titrated, usually from 46.1 µM), for inactives: at the highest dose activity change, negative = inhibition, usual class: inhibitors; actives 1.1% (n = 220,000); AID 1688, 2009; note: potency is the fitted concentration of half-maximal effect; % is set by controls: 0 for no effect and ±100 for the full control effect; nearly all actives have a fitted effect of over 60% in size
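Ecdysone-promoter PC12 model expressing HTT exon 1 Q103 fused to GFP, induced by tebufenozide at 100 nM final. Compounds titrated; aggregates sized 1–25 µm scored on a 488 nm laser cytometer.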
IMPase cell inh = qHTS Assay for Identifying the Cell-Membrane Permeable IMPase Inhibitors | Inositol monophosphatase 1 (Rattus norvegicus), P97697 | CHO-M1 cells, IP1 accumulation, HTRF TR-FRET ratio | inhibition (IP1 accumulation), % at 46.1 µM | 120,000 tested, under 10 active; active = well fitted curve in the direction sought with a large enough effect in the signal ratio, not every such curve was filed as active; inconclusive = small, poorly fitted or top-dose-only effect, or a change in a side signal; inactive = no such curve, though single readings can be large or run the other way; the % refers to the signal ratio;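 note: cells stimulated with carbachol in lithium chloride buffer; plate controls were DMSO basal wells for no effect and reference inhibitor wells for full effect; higher means more IMPase inhibition seen as more IP1 and lower FRET ratio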
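CHO-M1, 2000 cells/well, cultured 16–30 h; cpd up to 46 uM; carbachol (50 uM solution, stimulation buffer w/ 50 mM LiCl, pH 7.4), 30 min 37C; IP-One TR-FRET, 10 min RT; Ex 320/Em 665, 620; Hill-fit AC50.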
IMPase Li inh = qHTS Assay for Identifying the Cell-Membrane Permeable IMPase Inhibitors: Potentiation with Lithium. Potency, µM (doses to about 59.4 µM), for the others: at the top dose activity, negative = IMPase inhibition, actives largely listed as inhibitors. actives 0.35% (n = 210,000). CHO-M1 cells, IP1 TR-FRET (IP-One), carbachol + lithium;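 note: IP1 builds up when IMPase is blocked and the TR-FRET signal falls; potency is the fitted concentration of half-maximal effect; plate controls were basal vehicle for no effect and high inhibitor control for full effect; nearly all actives have a fitted effect of over 50% in size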
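CHO cells stably expressing M1 receptor (2000/well, cultured 16–30 h) treated 30 min at 37C with compound plus low lithium. Cytosolic IP1 by TR-FRET (665/620 ratio and 620 channel) after 10 min lysis; AC50 by Hill fit.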
HPGD block = qHTS Assay for Inhibitors of HPGD (15-Hydroxyprostaglandin Dehydrogenase); 15-hydroxyprostaglandin dehydrogenase [NAD(+)] (Homo sapiens), P15428; purified HPGD, NADH fluorescence kinetic, PGE2 substrate; Potency, µM, without a hit: at the top dose activity change, negative = inhibition, most hits filed as inhibitors; actives 4.3% (n = 150,000); active = well fitted inhibition curve with a large enough effect, not every such curve was filed as active; inconclusive = small, poorly fitted or top-dose-only effect, or another doubt; inactive = no such curve, though single readings can be large or run the other way; note: potency is the fitted concentration of half-maximal effect; % is set by controls: 0 for no effect and ±100 for the full control effect
Target sequence (P15428 whole entry, looked up): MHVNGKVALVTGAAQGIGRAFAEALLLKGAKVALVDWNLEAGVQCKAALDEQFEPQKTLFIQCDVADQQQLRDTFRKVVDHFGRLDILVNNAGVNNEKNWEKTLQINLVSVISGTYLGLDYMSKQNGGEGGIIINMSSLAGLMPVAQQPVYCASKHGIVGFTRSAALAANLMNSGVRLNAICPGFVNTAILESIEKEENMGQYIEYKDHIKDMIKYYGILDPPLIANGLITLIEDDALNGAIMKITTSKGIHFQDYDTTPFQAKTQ
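NADH formation kinetics: reaction with 30 uM PGE2 and 1 mM NAD+ (final), 20 nM enzyme, Tris-HCl pH 8 with Tween 20, after 15 min compound preincubation at room temperature. Fluorescence change, last versus first of five reads.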
ALDH1A1 inh = qHTS Assay for Inhibitors of Aldehyde Dehydrogenase 1 (ALDH1A1). Purified ALDH1A1, NADH fluorescence, propionaldehyde substrate. Potency, µM (series often up to 75.3 µM), inactives show at the highest dose activity, negative = inhibition, most hits filed as inhibitors. Aldehyde dehydrogenase 1A1 (Homo sapiens), P00352. actives 7.3% (n = 220,000); active = well fitted inhibition curve with a large enough effect, not every such curve was filed as active; inconclusive = small, poorly fitted or top-dose-only effect, or another doubt; inactive = no such curve, though single readings can be large or run the other way;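 note: potency is the fitted concentration of half-maximal effect; plate controls were no enzyme wells and a reference inhibitor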
Target sequence (P00352 whole entry, looked up): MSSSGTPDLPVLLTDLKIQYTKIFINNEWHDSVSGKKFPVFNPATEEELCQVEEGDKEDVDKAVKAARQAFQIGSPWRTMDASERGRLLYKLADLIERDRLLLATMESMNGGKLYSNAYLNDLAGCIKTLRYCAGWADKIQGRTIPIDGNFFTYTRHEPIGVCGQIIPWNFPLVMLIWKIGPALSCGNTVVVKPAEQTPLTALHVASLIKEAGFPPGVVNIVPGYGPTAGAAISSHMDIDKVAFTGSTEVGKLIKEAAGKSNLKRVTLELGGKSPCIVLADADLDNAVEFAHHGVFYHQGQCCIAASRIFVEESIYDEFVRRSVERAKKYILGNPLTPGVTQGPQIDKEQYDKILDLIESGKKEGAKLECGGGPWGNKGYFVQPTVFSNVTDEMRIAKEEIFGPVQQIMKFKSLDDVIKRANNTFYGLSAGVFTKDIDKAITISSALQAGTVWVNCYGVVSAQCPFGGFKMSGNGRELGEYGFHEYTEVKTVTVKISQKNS
HTT cytoprotect = qHTS Multiplex Assay to Identify Dual Action Probes in a Cell Model of Huntington: Cytoprotection (ATP); actives 0.14% (n = 230,000); PC12 HTT-Q103 induced, cytoprotection, ATP luminescence, 40 h; Potency, µM (top dose mostly 56.4 µM), inactives show cytoprotection (ATP increase), hits mostly activators; note: potency is the fitted concentration of half-maximal effect; % of control where 0% means no effect; nearly all actives have a fitted effect of over 45% in size
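Quantitative HTS on tebufenozide-induced (100 nM) PC12 cells expressing HTTQ103 exon 1–GFP; compounds tested as a concentration series; survival measured via cellular ATP.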
* = called active by the depositor; ? = inconclusive; / = no result given; ! = not confirmed by another sample; [ ] = another dose, or the depositor's remark. A selection: hits, their analogues and other compounds. The true share with any hit is near 9.4%. Unless noted, calls come from the whole dose curve; as a rule, active = well fitted curve in the direction sought with a large enough effect; inconclusive = small, poorly fitted or top-dose-only effect, or another doubt; inactive = no such curve, though single readings can be large; an effect the other way counts as inactive or inconclusive.

SMILES	HTT aggregate	IMPase cell inh	IMPase Li inh	HPGD block	ALDH1A1 inh	HTT cytoprotect
CCOC(=O)C1=C(C)Nc2nnnn2C1c1ccccc1Cl (stereo not drawn)	-31.5%	-4.1	-0.9%	-10.9%	0.708µM*	2.5%[10 µM]
COc1ccc2cnn(-c3ccccc3)c(=O)c2c1OC	-9.3%	-4.0	-18.5%[38.3 µM]	-16.9%	-14.3%	14.4%[10 µM]
CCNc1c2c(nc3ccccc13)CC(C)(C)CC2=O	4.1%	10.0	23.4%	-5.4%	14.1µM*	14.1%[1.9 µM]
CCOC(=O)/C(=C\c1cn(C)c2ccccc12)[N+](=O)[O-]	15.7%	6.0	10.1%	3.55µM*	6.31µM*	-13.3%[1.9 µM]
COc1ccc(-n2c(Cn3nnc4ccccc43)nnc2SCC(=O)O)cc1	9.0%	8.4	-6.7%[38.3 µM]	-15.8%	3.4%	-17.4%
CCN(CC)C(=O)CC(c1ccc(F)cc1)c1ccco1 (stereo not drawn)	23.7%	4.5	29.7%[38.3 µM]	20µM*	?	-13.2%[0.074 µM]
CC(=O)OCC(=O)[C@@]12OC3(CCCC3)OC1CC1C3CCC4=CC(=O)C=C[C@@]4(C)[C@]3(F)C(O)C[C@]12C (stereo partly drawn)	21.2%	/	4.7%	-7.3%	-3.4%	-60.9%
COC(=O)c1coc(-c2ccc(C)cc2)c1C(=O)OC	9.6%	-15.3	-2.5%[38.3 µM]	-23.2%	22.4µM*	-14.9%
Cc1cccc(NNC(N)=S)c1C	-4.7%[9.22 µM]	/	-5.4%	/	12.6µM*	6.5%[10 µM]
COc1ccc(/C=N/N(Cc2ccccc2)c2ccccc2)cc1O	1.2%[9.22 µM]	/	16.1%	/	-4.5%	23.4%[10 µM]
CC(C)Cn1c(SCC(=O)N2CCc3ccccc3C2)nc2cc(Cl)ccc2c1=O	10µM*	/	12.8%	-6.7%	10µM*	13.9%[10 µM]
COC(=O)c1c(NC(=O)CN2CCC3(O)CCCCC3C2c2ccc(F)cc2)sc(C)c1C (stereo not drawn)	-27.4%	/	2.3%	-21.0%	25.1µM*	15.8%[10 µM]
O=C(/C=C/c1ccccc1)c1ccccc1	-11.8%	/	1.6%	-22.6%	-12.7%	/
O=C(O)c1ccc(N2CCCCC2)cc1	-0.2%	18.9	3.4%[38.3 µM]	-14.3%	1.8%	13.0%
O=C(Oc1nsnc1N1CCOCC1)c1ccccc1	0.0%[9.22 µM]	6.8	-3.9%[38.3 µM]	-26.7%	28.2µM*	6.6%
O=C(Cn1nc(C(F)F)cc1C(F)F)NNC(=S)Nc1ccc(F)cc1	18.1%	3.8	21.0%[38.3 µM]	-17.4%	0.0%	-18.1%
CN(C)S(=O)(=O)c1ccc(C(=O)Nc2nnc(-c3cccs3)o2)cc1	?	/	-0.2%	/	10.0%	28.1%[10 µM]
Cc1cc(/C=C2\NC(=O)NC2=O)c(C)n1-c1cccnc1	11.6%[9.22 µM]	/	/	/	/	-13.5%[10 µM]
O=C(/C=C/c1ccccc1Cl)N(Cc1ccc(Cl)cc1)C1CCS(=O)(=O)C1 (stereo not drawn)	-5.5%	/	2.2%	-3.7%	-6.0%	-2.5%[10 µM]
C=CCNC1=C(Cl)C(=O)N(c2ccccc2Cl)C1=O	25.8%	12.1	-9.2%[38.3 µM]	-16.6%	25.1µM*	-24.8%
O=C(CO/N=C/c1ccccc1OC(F)F)NCc1cccs1	-1.5%	/	0.4%	15.8µM*	8.1%	6.1%[10 µM]
Cc1ccc(N(CCC#N)C(=O)CSc2ccc3c(c2)OCCO3)cc1	6.1%	10.7	12.2%[38.3 µM]	-11.2%	?	6.8%
COc1cc(OC)cc(C(=O)N[C@H](C(=O)OCC(=O)c2ccc3c(c2)NC(=O)CO3)C(C)C)c1	13.6%	-0.3	14.9%[38.3 µM]	-19.5%	22.4µM*	-3.2%
CN1CCN(C2=Cc3ccccc3Sc3cc(F)c(F)cc32)CC1	20µM*	25.8	32.8%	25.1µM*	0.2%	-15.3%[10 µM]
CCOc1ccc(OCC(=O)c2c(O)c3ccccc3oc2=O)cc1	1.2%	0.4	-6.3%[38.3 µM]	12.6µM*	8.91µM*	-33.1%
SMILES	HTT aggregate	IMPase cell inh	IMPase Li inh	HPGD block	ALDH1A1 inh	HTT cytoprotect
O=c1[nH]cnc2c1ncn2C1OC(CO)C(O)C1O (stereo not drawn)	-5.9%	-1.0	-2.2%	-15.6%	26.8%	8.91µM*!
N#C/C(=C/c1ccc(N2CCCCC2)o1)C(=O)Nc1ccc2ccccc2c1	2.51µM*	/	10.0%	?	?	0.5%[10 µM]
CCCCN(c1ccccc1)c1ncnc2nc[nH]c12	?	-4.1	22.5%	-11.0%	11.2µM*	-2.3%
COc1ccccc1CNc1ncncc1-c1ccccc1OC	/	/	16.7%	/	1.0%	4.8%
Cc1ccc(NC(=O)Cn2nc(C)c([N+](=O)[O-])c2C)cc1C	-17.1%[9.22 µM]	/	5.4%	/	20µM*	-10.1%
CCN(CC)C(=O)Cn1c(=O)n(Cc2ccc(C(=O)NCc3ccccc3Cl)cc2)c(=O)c2ccccc21	/	7.0	/	/	/	/
Cc1ccc(OCc2nc(-c3ccccn3)no2)cc1	-16.4%	7.0	-8.1%[38.3 µM]	-13.2%	8.0%	-28.8%
OCCN(CO)CO	/	/	7.3%	-1.9%	3.5%[13.5 µM]	-3.4%[10 µM]
Cc1n[nH]c(=S)n1/N=C/c1ccc(OCc2ccc(Cl)cc2Cl)cc1	27.7%	/	13.2%	?	-12.1%	/
O=C1c2cccc(OCC(=O)N3CCCc4ccccc43)c2CCN1Cc1ccc(Br)cc1	-12.7%[9.22 µM]	-1.5	18.0%	-5.9%	7.94µM*	-13.9%[10 µM]
O=[N+]([O-])c1ccccc1-c1cc(-c2ccccc2O)n[nH]1	7.7%	/	12.3%	12.6µM*	?	11.3%[10 µM]
Cc1cccc(N2CCN(CCCNC(=O)c3nnc(Cc4c(F)cccc4Cl)o3)CC2C)c1 (stereo not drawn)	/	1.4	/	/	/	/
CCCCC1=CC2=C(c3ccco3)C(=O)C(C)(OC(=O)c3ccc(OC)cc3)C(=O)C2=CN1Cc1ccccc1 (stereo not drawn)	2.4%[9.22 µM]	/	-11.6%	-8.1%	1.4%[13.5 µM]	5.3%[10 µM]
O=c1c(-c2cccs2)nc2cnc(N3CCOCC3)nc2n1CCc1ccccc1	/	/	-13.0%	/	?	-0.5%
Cc1ccc(/C=c2\s/c(=C(/C#N)C(=O)N3CCCC3)n(Cc3ccco3)c2=O)s1	29.7%	7.3	39.5%[38.3 µM]	?	3.55µM*	-35.7%
O=C(Nc1ccc(S(=O)(=O)NCC2CCCO2)cc1)c1ccc(Cl)cc1[N+](=O)[O-] (stereo not drawn)	-11.2%	/	7.9%	/	6.4%	-3.8%[10 µM]
COc1ccccc1-c1nnc(NC(=O)OCC(C)C)s1	-1.1%	-14.4	11.2µM*	-6.0%	?	-11.1%
COC(=O)C1=C(C(=O)OC)[C@@H]2N(C)c3ccccc3[C@@]23C[C@@H](C(=O)OC)N(S(=O)(=O)c2ccc(OC)cc2)C3=N1	/	/	16.2%	-1.1%	24.2%[13.5 µM]	-5.4%[10 µM]
O=C(NP(=O)(N1CCOCC1)N1CCOCC1)C1=C(N2CCOCC2)/C(=C\c2ccccc2)CC1	9.9%	/	3.7%	/	3.55µM*	-3.9%[10 µM]
Cc1nn(C)c(Sc2ccccc2N)c1[N+](=O)[O-]	-4.3%[9.22 µM]	/	11.3%	/	3.98µM*	17.9%[10 µM]
